# Whole data set: some 2,900 compounds, median “NF-kB SEAP reporter activity, fold change vs agonist alone” near 0.99, cut for the highest 2% near 2.6. Only a selection was taken, and the highest values are over-represented in it overall.
# Key:
# [1] = system: RAW-Dual; experiment: NF-kB SEAP reporter activity, fold change vs agonist alone; cytotoxicity flag (confluency mask): not cytotoxic; higher = enhanced NF-kB activity
# Procedure, shortened: (§1)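 Supernatant from RAW-Dual macrophages was read after 20 hours for IRF by QuantiLuc luminescence and for NF-κB by QuantiBlue absorbance at 620 nm. The cells (50,000 cells/well in DMEM, 384-well plates, 37 °C, 5% CO2) had received 50 nL of library stock by pin tool and, 1 h later, a PRR agonist. Reporter activity is expressed relative to agonist-alone wells as fold change, and wells were flagged cytotoxic if IncuCyte confluency was under 70% of agonist controls in both mask sets.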
# [2] = system: RAW-Dual; experiment: NF-kB SEAP reporter activity, fold change vs agonist alone; higher = enhanced NF-kB activity
# Procedure, shortened: as §1
# [3] = system: RAW-Dual; experiment: NF-kB SEAP reporter activity, fold change vs agonist alone; cytotoxicity flag (confluency mask): cytotoxic (confluency <70% of control); higher = enhanced NF-kB activity
# Procedure, shortened: as §1
# [4] = agonist: ODN 1826 (TLR9) 0.5 ug/mL
# [5] = agonist: Pam2CSK4 (TLR2/6) 0.1 ug/mL
# [6] = agonist: Pam3CSK4 (TLR2/1) 0.1 ug/mL
# [7] = library stock concentration (final ~1000-fold dilution): 10 mM, cytotoxicity flag (confluency mask): not cytotoxic, agonist: MPLA (TLR4) […]
# [8] = library stock concentration (final ~1000-fold dilution): 10 mM, cytotoxicity flag (confluency mask): not cytotoxic, agonist: Imiquimod (TLR7) […]
# [9] = library stock concentration (final ~1000-fold dilution): 2 mM, cytotoxicity flag (confluency mask): not cytotoxic, agonist: Imiquimod (TLR7) […]
# [10] = library stock concentration (final ~1000-fold dilution): 2 mM, cytotoxicity flag (confluency mask): not cytotoxic, agonist: MPLA (TLR4) […]
compound,measurement,setting,value
NS(=O)(=O)c1ccccc1 (library stock concentration (final ~1000-fold dilution): 10 mM),NF-kB SEAP reporter activity,[1]; agonist: LPS (TLR4) 0.1 ug/mL,1.04
same,NF-kB SEAP reporter activity,[1]; [4],0.987
same,NF-kB SEAP reporter activity,[1]; [5],1.07
same,NF-kB SEAP reporter activity,[1]; [6],0.771
NS(=O)(=O)c1ccccc1,NF-kB SEAP reporter activity,[2]; [7],1.11
C=CC1CN2CCC1CC2C(O)c1ccnc2ccc(OC)cc12.C=CC1CN2CCC1CC2C(O)c1ccnc2ccc(OC)cc12.O.O.O=S(=O)(O)O (centres undefined),NF-kB SEAP reporter activity,[2]; [8],1.06
same,NF-kB SEAP reporter activity,[2]; [7],0.931
C=CC1CN2CCC1CC2C(O)c1ccnc2ccc(OC)cc12.C=CC1CN2CCC1CC2C(O)c1ccnc2ccc(OC)cc12.O.O.O=S(=O)(O)O (centres undefined) (library stock concentration (final ~1000-fold dilution): 10 mM),NF-kB SEAP reporter activity,[1]; agonist: LPS (TLR4) 0.1 ug/mL,1.16
same,NF-kB SEAP reporter activity,[1]; [4],0.531
same,NF-kB SEAP reporter activity,[1]; [5],1.35
same,NF-kB SEAP reporter activity,[1]; [6],1.05
CN(C)Cc1ccc(S(=O)(=O)n2ccc(/C=C/C(=O)NO)c2)cc1,NF-kB SEAP reporter activity,[2]; [8],1.01
same,NF-kB SEAP reporter activity,[2]; [7],0.905
CN(C)Cc1ccc(S(=O)(=O)n2ccc(/C=C/C(=O)NO)c2)cc1 (library stock concentration (final ~1000-fold dilution): 10 mM),NF-kB SEAP reporter activity,[1]; agonist: LPS (TLR4) 0.1 ug/mL,4.18
same,NF-kB SEAP reporter activity,[1]; [4],0.95
same,NF-kB SEAP reporter activity,[1]; [5],1.03
same,NF-kB SEAP reporter activity,[1]; [6],0.94
CC1(Cn2ccnn2)C(C(=O)O)N2C(=O)CC2S1(=O)=O (centres undefined) (library stock concentration (final ~1000-fold dilution): 10 mM),NF-kB SEAP reporter activity,[1]; agonist: LPS (TLR4) 0.1 ug/mL,0.971
same,NF-kB SEAP reporter activity,[1]; [4],1.03
same,NF-kB SEAP reporter activity,[1]; [5],0.946
same,NF-kB SEAP reporter activity,[1]; [6],1.06
CC1(Cn2ccnn2)C(C(=O)O)N2C(=O)CC2S1(=O)=O (centres undefined),NF-kB SEAP reporter activity,[2]; [8],1.06
same,NF-kB SEAP reporter activity,[2]; [7],0.964
CC(C)Nc1cc(-c2c[nH]c(C(=O)NC(CO)c3cccc(Cl)c3)c2)c(Cl)cn1 (centres undefined) (library stock concentration (final ~1000-fold dilution): 10 mM),NF-kB SEAP reporter activity,[1]; agonist: LPS (TLR4) 0.1 ug/mL,0.201
same,NF-kB SEAP reporter activity,[1]; [4],0.189
same,NF-kB SEAP reporter activity,[1]; [5],0.0811
same,NF-kB SEAP reporter activity,[1]; [6],0.114
CC(C)Nc1cc(-c2c[nH]c(C(=O)NC(CO)c3cccc(Cl)c3)c2)c(Cl)cn1 (centres undefined),NF-kB SEAP reporter activity,[2]; [8],0.128
same,NF-kB SEAP reporter activity,[2]; [7],0.246
CC#Cc1cncc(-c2ccc3c(c2)C2(N=C(C)C(N)=N2)C2(CCC(OC)CC2)C3)c1 (centres undefined),NF-kB SEAP reporter activity,[2]; [8],1.18
same,NF-kB SEAP reporter activity,[2]; [7],1.01
CC#Cc1cncc(-c2ccc3c(c2)C2(N=C(C)C(N)=N2)C2(CCC(OC)CC2)C3)c1 (centres undefined) (library stock concentration (final ~1000-fold dilution): 10 mM),NF-kB SEAP reporter activity,[1]; agonist: LPS (TLR4) 0.1 ug/mL,1.15
same,NF-kB SEAP reporter activity,[1]; [4],0.723
same,NF-kB SEAP reporter activity,[1]; [5],0.809
same,NF-kB SEAP reporter activity,[1]; [6],0.972
COc1cc(N2CCC(N(C)C)CC2)ccc1Nc1ncc(Cl)c(Nc2ccccc2P(C)(C)=O)n1,NF-kB SEAP reporter activity,[2]; [8],1.64
same,NF-kB SEAP reporter activity,[2]; [7],2.05
COc1cc(N2CCC(N3CCN(C)CC3)CC2)ccc1Nc1ncc(Cl)c(Nc2ccccc2S(=O)(=O)C(C)C)n1 (library stock concentration (final ~1000-fold dilution): 2 mM),NF-kB SEAP reporter activity,[1]; agonist: LPS (TLR4) 0.1 ug/mL,1.66
same,NF-kB SEAP reporter activity,[1]; [4],0.603
same,NF-kB SEAP reporter activity,[1]; [5],0.757
same,NF-kB SEAP reporter activity,[1]; [6],1.2
COc1cc(N2CCC(N3CCN(C)CC3)CC2)ccc1Nc1ncc(Cl)c(Nc2ccccc2P(C)(C)=O)n1,NF-kB SEAP reporter activity,[2]; [9],1.15
same,NF-kB SEAP reporter activity,[2]; [10],1.26
COc1cc(N2CCC(N3CCN(C)CC3)CC2)ccc1Nc1ncc(Cl)c(Nc2ccccc2S(=O)(=O)C(C)C)n1,NF-kB SEAP reporter activity,[2]; [9],1.28
same,NF-kB SEAP reporter activity,[2]; [10],0.939
Cc1cc(Nc2ncc(Cl)c(Nc3ccccc3S(=O)(=O)C(C)C)n2)c(OC(C)C)cc1C1CCNCC1,NF-kB SEAP reporter activity,"[2]; library stock concentration (final ~1000-fold dilution): 10 mM, cytotoxicity flag (confluency mask): cytotoxic (confluency <70% of control), agonist: Imiquimod (TLR7) […]",2.07
same,NF-kB SEAP reporter activity,"[2]; library stock concentration (final ~1000-fold dilution): 10 mM, cytotoxicity flag (confluency mask): cytotoxic (confluency <70% of control), agonist: MPLA (TLR4) […]",0.569
COc1cc(N2CCC(N3CCN(C)CC3)CC2)ccc1Nc1ncnc(Nc2ccccc2S(=O)(=O)C(C)C)n1 (library stock concentration (final ~1000-fold dilution): 10 mM),NF-kB SEAP reporter activity,[1]; agonist: LPS (TLR4) 0.1 ug/mL,5.53
same,NF-kB SEAP reporter activity,[1]; [4],0.961
same,NF-kB SEAP reporter activity,[1]; [5],0.718
same,NF-kB SEAP reporter activity,[1]; [6],1.04
COc1cc(N2CCC(N3CCN(C)CC3)CC2)ccc1Nc1ncnc(Nc2ccccc2S(=O)(=O)C(C)C)n1,NF-kB SEAP reporter activity,[2]; [8],0.945
same,NF-kB SEAP reporter activity,[2]; [7],1.14
Cc1cc(Nc2ncc(Cl)c(Nc3ccccc3S(=O)(=O)C(C)C)n2)c(OC(C)C)cc1C1CCNCC1 (library stock concentration (final ~1000-fold dilution): 10 mM),NF-kB SEAP reporter activity,[3]; agonist: LPS (TLR4) 0.1 ug/mL,0.198
same,NF-kB SEAP reporter activity,[3]; [4],0.674
same,NF-kB SEAP reporter activity,[3]; [5],0.845
same,NF-kB SEAP reporter activity,[3]; [6],0.455
C=CC(=O)Nc1cccc(Oc2nc(Nc3ccc(N4CCN(C)CC4)cc3OC)ncc2Cl)c1,NF-kB SEAP reporter activity,[2]; [8],0.931
same,NF-kB SEAP reporter activity,[2]; [7],0.977
COc1cc(N2CCC(N(C)C)CC2)ccc1Nc1ncc(Cl)c(Nc2ccccc2P(C)(C)=O)n1 (library stock concentration (final ~1000-fold dilution): 10 mM),NF-kB SEAP reporter activity,[1]; agonist: LPS (TLR4) 0.1 ug/mL,1.87
same,NF-kB SEAP reporter activity,[1]; [4],1.64
same,NF-kB SEAP reporter activity,[1]; [5],1.03
same,NF-kB SEAP reporter activity,[1]; [6],1.46
COc1cc(N2CCC(N3CCN(C)CC3)CC2)ccc1Nc1ncc(Cl)c(Nc2ccccc2P(C)(C)=O)n1 (library stock concentration (final ~1000-fold dilution): 2 mM),NF-kB SEAP reporter activity,[1]; agonist: LPS (TLR4) 0.1 ug/mL,2.66
same,NF-kB SEAP reporter activity,[1]; [4],1.27
same,NF-kB SEAP reporter activity,[1]; [5],1.28
same,NF-kB SEAP reporter activity,[1]; [6],1.66
C=CC(=O)Nc1cccc(Oc2nc(Nc3ccc(N4CCN(C)CC4)cc3OC)ncc2Cl)c1 (library stock concentration (final ~1000-fold dilution): 10 mM),NF-kB SEAP reporter activity,[1]; agonist: LPS (TLR4) 0.1 ug/mL,0.915
same,NF-kB SEAP reporter activity,[1]; [4],0.863
same,NF-kB SEAP reporter activity,[1]; [5],0.802
same,NF-kB SEAP reporter activity,[1]; [6],0.684
Cl.Cl.NC1CCC(NC2CC2c2ccccc2)CC1 (centres undefined) (library stock concentration (final ~1000-fold dilution): 10 mM),NF-kB SEAP reporter activity,[1]; agonist: LPS (TLR4) 0.1 ug/mL,1.25
same,NF-kB SEAP reporter activity,[1]; [4],0.222
same,NF-kB SEAP reporter activity,[1]; [5],0.869
same,NF-kB SEAP reporter activity,[1]; [6],0.615
Cl.Cl.NC1CCC(NC2CC2c2ccccc2)CC1 (centres undefined),NF-kB SEAP reporter activity,[2]; [8],1.03
same,NF-kB SEAP reporter activity,[2]; [7],1.37
CC12CCC(=O)C=C1C=CC1C2CCC2(C)C1CCC21CCC(=O)O1 (centres undefined) (library stock concentration (final ~1000-fold dilution): 10 mM),NF-kB SEAP reporter activity,[1]; agonist: LPS (TLR4) 0.1 ug/mL,0.949
same,NF-kB SEAP reporter activity,[1]; [4],1.05
same,NF-kB SEAP reporter activity,[1]; [5],0.849
same,NF-kB SEAP reporter activity,[1]; [6],0.874
CC12CCC(=O)C=C1C=CC1C2CCC2(C)C1CCC21CCC(=O)O1 (centres undefined),NF-kB SEAP reporter activity,[2]; [7],1.05
Cl.O=C1Cc2cc(CCN3CCN(c4nsc5ccccc45)CC3)c(Cl)cc2N1,NF-kB SEAP reporter activity,[2]; [8],0.412
same,NF-kB SEAP reporter activity,[2]; [7],0.73
Cl.O=C1Cc2cc(CCN3CCN(c4nsc5ccccc45)CC3)c(Cl)cc2N1 (library stock concentration (final ~1000-fold dilution): 10 mM),NF-kB SEAP reporter activity,[1]; agonist: LPS (TLR4) 0.1 ug/mL,0.912
same,NF-kB SEAP reporter activity,[1]; [4],0.338
same,NF-kB SEAP reporter activity,[1]; [5],0.746
same,NF-kB SEAP reporter activity,[1]; [6],0.865
O=C1Nc2ccc(CN3C(=O)CSC3=O)cc2/C1=C/c1cc(CN2CCOCC2)c[nH]1 (library stock concentration (final ~1000-fold dilution): 10 mM),NF-kB SEAP reporter activity,[1]; agonist: LPS (TLR4) 0.1 ug/mL,1.89
same,NF-kB SEAP reporter activity,[1]; [4],1.3
same,NF-kB SEAP reporter activity,[1]; [5],0.605
same,NF-kB SEAP reporter activity,[1]; [6],1.13
O=C1Nc2ccc(CN3C(=O)CSC3=O)cc2/C1=C/c1cc(CN2CCOCC2)c[nH]1,NF-kB SEAP reporter activity,[2]; [8],1.07
same,NF-kB SEAP reporter activity,[2]; [7],1.43

# Source: the supplement of paper PMC10037445
